Test [1] in a line: qHTS assay to identify small molecule agonists of the androgen receptor (AR) signaling pathway in the presence of an antagonist - cell viability counter screen (AID 1259379). Also: nearly all actives have a fitted effect of over 25% in size. Also: potency is read from the fitted curve at half-maximal effect.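 As to activity change, negative = cytotoxicity: MDA-kb2 human breast cancer cells carrying an MMTV luciferase reporter; series mostly up to about 92 µM.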 In short, it runs like this: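 Viability counter screen: CellTiter-Fluor fluorescence, measured in the same wells as the luciferase read-out. MDA-kb2 cells, 3,000/well, with nilutamide at 3.0uM final and compounds at 15 concentrations, 16 hr at 37C, 0% CO2.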

Test [2] in a line: qHTS assay to identify small molecule agonists of the estrogen receptor beta (ER-beta) signaling pathway - cell viability counter screen (AID 1259380). Also: nearly all actives have a fitted effect of over 30% in size. The essentials:
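Luminescence read-out (CellTiter-Glo, 30 min, room temp) taken in the same wells as the beta-lactamase reporter assay; ER-beta-UAS-bla HEK293T cells exposed to DMSO-dissolved compounds for 16 hr at 37C in 2% charcoal-stripped FBS medium.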
For orientation: qHTS replaces the single test concentration by a dilution series.

The nature of test [3]: qHTS assay to identify small molecule antagonists of the estrogen receptor beta (ER-beta) signaling pathway - cell viability counter screen (AID 1259382).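 Also: HEK293T cells carrying ER-beta-UAS-bla reporter stimulated with estradiol; series mostly up to about 92 µM; nearly all actives have a fitted effect of over 55% in size.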 The essentials: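 Luminescent ATP read-out (CellTiter-Glo, 30 min, RT) taken in the same wells as the bla reporter assay. HEK293T ER-beta-UAS-bla cells in 2% charcoal-stripped FBS were exposed to compounds with 1nM E2 for 16 hr at 37C.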

The target of test [4] is Estrogen receptor (Homo sapiens) (UniProt P03372). As to the kind of experiment: qHTS assay to identify small molecule agonists of the estrogen receptor alpha (ER-alpha) signaling pathway in the presence of an antagonist (AID 1259383; calls by dose curve; also: top concentration of the series differs between compounds; nearly all actives have a fitted effect of over 15% in size). The essentials: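 Luciferase luminescence (ONE-Glo, 30min at room temperature) measured in VM7Luc4E2 cells after 22hr compound exposure at 15 concentrations, with 10.0nM ICI-182,780 final present; cells express endogenous ER-alpha and carry four EREs upstream of luciferase.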

The nature of test [5]: qHTS assay to identify small molecule agonists or antagonists of the thyroid stimulating hormone receptor (TSHR) signaling pathway - wild type cell line counter screen (AID 1259384; calls by dose curve). In short, it runs like this: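 Wild-type Hek293 cells, 800/well, 18 h at 37C, then compound with Ro20-1724 for 30 min RT. cAMP by HTRF (cAMP-d2/anti-cAMP cryptate), 1 h RT, fluorescence read. 15 concentrations, triplicates.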

Test [6] deals with Thyrotropin receptor (Homo sapiens) (UniProt P16473). As to the kind of experiment: qHTS assay to identify small molecule antagonists of the thyroid stimulating hormone receptor (TSHR) signaling pathway (AID 1259385; calls by dose curve; also: nearly all actives have a fitted effect of over 20% in size). In short, it runs like this: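 TSHR-HEK293 cells (800/well) plated 18 h, then compounds with Ro20-1724 and TSH at 1.5 ng/mL final, 30 min at room temperature. cAMP quantified by HTRF (cAMP-d2/anti-cAMP-cryptate, 1 h); 15 concentrations in triplicate.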

Test [7] can be described thus: qHTS assay to identify small molecule agonists of the estrogen receptor alpha (ER-alpha) signaling pathway in the presence of an antagonist - cell viability counter screen (AID 1259386). Also: nearly all actives have a fitted effect of over 30% in size. Also: potency is read from the fitted curve at half-maximal effect. As to activity change, negative = cytotoxicity: series mostly up to about 92 µM. The essentials: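 Read-out: CellTiter-Fluor fluorescence after 1hr reagent incubation, measured in the same wells as the luciferase readout. VM7Luc4E2 cells were exposed to 15 compound concentrations with 10.0nM ICI-182,780 for 22hr at 37C.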

For test [8], the target named is Progesterone receptor (Homo sapiens) (UniProt P06401). As to the kind of experiment: qHTS assay to identify small molecule agonists of the progesterone receptor (PR) signaling pathway (AID 1346784; calls by dose curve; also: nearly all actives have a fitted effect of over 30% in size). In short, it runs like this: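 The screen uses PR-UAS-bla HEK 293T cells in charcoal-stripped serum (2%). Compounds are applied for 16 hr at 37C after a 6 hr pre-incubation, and reporter activity is detected with a FRET beta-lactamase substrate after 2 hr at room temperature.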

The nature of test [9]: qHTS assay to identify small molecule antagonists of the TGF-beta/Smad signaling pathway - cell viability counter screen (AID 1346824). Also: nearly all actives have a fitted effect of over 50% in size. The essentials: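 SBE-bla HEK 293T cells, incubated overnight, then compound plus 0.25 ng/mL TGF-beta1 (stock added) for 5 hr at 37 C. Viability was read in the same wells by CellTiter-Glo luminescence after 30 min at room temperature.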
Test [10] in a line: qHTS assay to identify small molecule agonists of the TGF-beta/Smad signaling pathway (AID 1346859; active = well fitted activation curve with a large enough effect in the signal ratio in the repeat runs, not every such curve was filed as active; the % refers to the signal ratio; also: series mostly up to about 77 µM). In short, it runs like this: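 Dual-wavelength fluorescence (460/530 nm emission) quantified beta-lactamase expression under the Smad binding element in HEK 293T cells following 5 hr compound treatment at 37 C.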
The target of test [11] is Thyrotropin-releasing hormone receptor (Homo sapiens) (UniProt P34981). As to the kind of experiment: qHTS assay to identify small molecule antagonists of the thyrotropin-releasing hormone receptor (TRHR) signaling pathway (AID 1346877; active = well fitted inhibition curve with a large enough effect in the repeat runs, not every such curve was filed as active; also: series mostly up to about 51 µM). The essentials: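 HEK293/TRHR cells, 18 h, 37 °C; Ca2+ dye 2 h; cpd 5 min RT; TRH 1 nM final; fluorescence read 3 min, 1 s intervals; 15 concs, triplicate.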

Test [12] shares this target. As to the kind of experiment: qHTS assay to identify small molecule agonists of the thyrotropin-releasing hormone receptor (TRHR) signaling pathway (AID 1346891; calls by dose curve;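 also: HEK293 cells expressing TRHR with calcium dye readout; series mostly up to about 58 µM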). The essentials:
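Kinetic fluorescence (3 min, 1 s intervals) reported intracellular calcium after compound transfer onto TRHR-Hek293 cells pre-loaded with dye for 2 h at 37 °C.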

Test [13] in a line: Human pregnane X receptor (PXR) small molecule agonists, qHTS cell viability counter screen (AID 1346977). Also: nearly all actives have a fitted effect of over 50% in size. Also: potency is read from the fitted curve at half-maximal effect. In short, it runs like this:
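HepG2 cells stably carrying the PXR-Luc reporter are cultured with 5% charcoal-stripped FBS and treated with compounds for 24hr. CellTiter-Fluor is added at 23hr and fluorescence is read after 1hr.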

Test [14] deals with Androgen receptor (Homo sapiens) (UniProt P10275). The test is described as follows: qHTS assay to identify small molecule agonists of the androgen receptor (AR) signaling pathway in the presence of an antagonist (AID 1259381; calls by dose curve; also: nearly all actives have a fitted effect of over 15% in size). The essentials: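 Luciferase read-out (ONE-Glo, 30min room temperature) in MDA-kb2 MMTV-reporter cells; agonist mode run in presence of AR antagonist nilutamide, 3.0uM final. Compounds tested as 15-point series, 16hr exposure at 37C, 0% CO2.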

In test [15] the target is Progesterone receptor (Homo sapiens) (UniProt P06401). The test is described as follows: qHTS assay to identify small molecule antagonists of the progesterone receptor (PR) signaling pathway (AID 1346795; active = well fitted inhibition curve with a large enough effect in the signal ratio in the repeat runs, not every such curve was filed as active; the % refers to the signal ratio; also: potency is read from the fitted curve at half-maximal effect). The essentials: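 After 6 hr plating at 37C in 2% stripped-serum medium, PR-UAS-bla HEK293T cells got compounds, then 1 nM R5020. Sixteen hours later, LiveBLAzer substrate was applied for 2 hr at room temperature and fluorescence was recorded.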

Test [16] in a line: qHTS assay to identify small molecule antagonists of the progesterone receptor (PR) signaling pathway - cell viability counter screen (AID 1346798). Also: series mostly up to about 92 µM; nearly all actives have a fitted effect of over 50% in size. The essentials:
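Viability was determined by ATP-based luminescence (CellTiter-Glo) in PR-UAS-bla HEK293T cells cultured in 2% charcoal-stripped serum and incubated 16 hr with compounds under R5020 stimulation.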

The nature of test [17]: qHTS assay to identify small molecule agonists of the progesterone receptor (PR) signaling pathway - cell viability counter screen (AID 1346799; calls by dose curve; also: nearly all actives have a fitted effect of over 45% in size). In short, it runs like this: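 Viability was scored by ATP luminescence (CellTiter-Glo, 30 min, room temperature) in the same wells used for the reporter readout, after 16 hr compound exposure of PR-UAS-bla HEK293T cells.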
Test [18] in a line: qHTS assay to identify small molecule agonists of the TGF-beta/Smad signaling pathway - cell viability counter screen (AID 1346829). Also: top concentration of the series differs between compounds; nearly all actives have a fitted effect of over 45% in size. In short, it runs like this: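 Tox21 qHTS format: SBE-bla HEK 293T cells treated with DMSO-dissolved compounds for 5 hr; CellTiter-Glo luminescence after 30 min at room temperature.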

Unmarked numbers belong to inactive results. Inconclusive results are not listed. The source made the active and inactive calls. Unless noted, calls follow the shape of the dose curve; as a rule, active = well fitted curve in the direction sought with a large enough effect in the repeat runs; inconclusive = weak or mixed curves; inactive = no such curve, though single readings can be large; an effect the other way counts as inactive or inconclusive.
% is scaled to controls: 0 for no effect and ±100 for the full control effect.

Estrogen receptor (Homo sapiens), sequence (P03372 whole entry, looked up): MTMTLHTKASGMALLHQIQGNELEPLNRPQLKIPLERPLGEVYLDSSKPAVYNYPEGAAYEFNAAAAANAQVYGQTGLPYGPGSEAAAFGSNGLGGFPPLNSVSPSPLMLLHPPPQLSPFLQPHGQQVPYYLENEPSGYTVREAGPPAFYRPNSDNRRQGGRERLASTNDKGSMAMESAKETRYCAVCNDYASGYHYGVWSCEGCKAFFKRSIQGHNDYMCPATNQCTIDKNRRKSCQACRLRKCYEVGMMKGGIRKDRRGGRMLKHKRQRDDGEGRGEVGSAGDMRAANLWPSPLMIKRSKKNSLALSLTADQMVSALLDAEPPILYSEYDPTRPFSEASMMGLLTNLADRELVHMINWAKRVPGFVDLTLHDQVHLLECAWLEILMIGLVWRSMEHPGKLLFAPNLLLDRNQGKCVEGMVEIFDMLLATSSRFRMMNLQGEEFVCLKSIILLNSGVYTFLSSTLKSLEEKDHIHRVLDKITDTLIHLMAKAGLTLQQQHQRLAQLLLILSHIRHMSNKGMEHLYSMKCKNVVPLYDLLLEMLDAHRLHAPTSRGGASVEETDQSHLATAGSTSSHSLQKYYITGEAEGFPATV
Progesterone receptor (Homo sapiens), sequence (P06401 whole entry, looked up): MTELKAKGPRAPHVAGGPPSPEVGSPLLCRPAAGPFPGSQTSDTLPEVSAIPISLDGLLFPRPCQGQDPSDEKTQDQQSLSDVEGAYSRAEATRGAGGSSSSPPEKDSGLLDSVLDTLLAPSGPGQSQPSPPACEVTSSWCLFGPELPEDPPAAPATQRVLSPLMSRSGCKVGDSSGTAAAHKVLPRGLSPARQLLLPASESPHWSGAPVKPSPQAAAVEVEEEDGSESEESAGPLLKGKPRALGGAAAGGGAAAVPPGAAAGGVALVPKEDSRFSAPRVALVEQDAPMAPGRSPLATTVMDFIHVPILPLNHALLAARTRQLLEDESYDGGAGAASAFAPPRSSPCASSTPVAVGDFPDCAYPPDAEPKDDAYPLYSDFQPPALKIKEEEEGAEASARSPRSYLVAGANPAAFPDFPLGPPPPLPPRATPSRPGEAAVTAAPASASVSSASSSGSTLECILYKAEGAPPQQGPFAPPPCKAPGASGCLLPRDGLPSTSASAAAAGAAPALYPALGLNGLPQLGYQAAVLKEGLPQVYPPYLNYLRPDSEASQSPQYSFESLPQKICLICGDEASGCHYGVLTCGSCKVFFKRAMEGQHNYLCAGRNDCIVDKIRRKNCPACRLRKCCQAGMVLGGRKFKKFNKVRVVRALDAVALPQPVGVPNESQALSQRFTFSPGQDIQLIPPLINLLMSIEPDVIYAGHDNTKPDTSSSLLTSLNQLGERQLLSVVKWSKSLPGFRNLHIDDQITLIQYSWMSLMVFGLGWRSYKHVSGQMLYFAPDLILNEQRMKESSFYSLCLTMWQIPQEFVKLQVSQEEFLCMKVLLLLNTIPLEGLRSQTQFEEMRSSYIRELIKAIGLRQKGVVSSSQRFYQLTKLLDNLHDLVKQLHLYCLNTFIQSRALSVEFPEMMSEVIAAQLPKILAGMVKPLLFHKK
Thyrotropin receptor (Homo sapiens), sequence (P16473 whole entry, looked up): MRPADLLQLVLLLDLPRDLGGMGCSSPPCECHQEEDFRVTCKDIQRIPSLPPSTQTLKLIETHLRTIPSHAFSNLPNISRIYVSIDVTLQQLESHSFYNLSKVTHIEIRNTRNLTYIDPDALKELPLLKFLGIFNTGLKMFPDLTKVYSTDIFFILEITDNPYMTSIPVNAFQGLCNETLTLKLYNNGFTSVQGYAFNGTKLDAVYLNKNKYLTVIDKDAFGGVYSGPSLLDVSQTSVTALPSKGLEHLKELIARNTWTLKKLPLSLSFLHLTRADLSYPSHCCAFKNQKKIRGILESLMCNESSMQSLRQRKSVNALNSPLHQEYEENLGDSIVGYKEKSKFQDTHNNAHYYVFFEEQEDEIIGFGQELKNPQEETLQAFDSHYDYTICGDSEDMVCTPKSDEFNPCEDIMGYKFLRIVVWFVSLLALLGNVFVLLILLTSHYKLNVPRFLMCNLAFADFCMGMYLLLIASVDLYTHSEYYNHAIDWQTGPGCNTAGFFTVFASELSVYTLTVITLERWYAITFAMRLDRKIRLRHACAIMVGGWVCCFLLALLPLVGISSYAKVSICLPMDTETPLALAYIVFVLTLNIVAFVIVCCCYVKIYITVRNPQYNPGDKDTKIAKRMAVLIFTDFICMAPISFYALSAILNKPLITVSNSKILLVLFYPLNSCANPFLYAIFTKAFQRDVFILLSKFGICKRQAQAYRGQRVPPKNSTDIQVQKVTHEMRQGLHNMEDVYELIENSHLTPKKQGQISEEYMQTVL
Thyrotropin-releasing hormone receptor (Homo sapiens), sequence (P34981 whole entry, looked up): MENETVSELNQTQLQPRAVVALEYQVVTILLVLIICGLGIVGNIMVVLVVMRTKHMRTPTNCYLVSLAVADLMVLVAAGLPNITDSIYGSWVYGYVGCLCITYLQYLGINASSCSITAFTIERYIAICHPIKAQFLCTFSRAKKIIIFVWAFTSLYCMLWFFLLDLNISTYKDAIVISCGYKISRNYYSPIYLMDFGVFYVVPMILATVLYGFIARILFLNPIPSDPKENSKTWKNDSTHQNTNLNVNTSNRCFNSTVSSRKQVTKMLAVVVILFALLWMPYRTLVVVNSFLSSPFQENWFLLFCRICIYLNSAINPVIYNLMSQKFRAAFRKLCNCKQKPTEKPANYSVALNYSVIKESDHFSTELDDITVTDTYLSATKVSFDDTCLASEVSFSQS
Androgen receptor (Homo sapiens), sequence (P10275 whole entry, looked up): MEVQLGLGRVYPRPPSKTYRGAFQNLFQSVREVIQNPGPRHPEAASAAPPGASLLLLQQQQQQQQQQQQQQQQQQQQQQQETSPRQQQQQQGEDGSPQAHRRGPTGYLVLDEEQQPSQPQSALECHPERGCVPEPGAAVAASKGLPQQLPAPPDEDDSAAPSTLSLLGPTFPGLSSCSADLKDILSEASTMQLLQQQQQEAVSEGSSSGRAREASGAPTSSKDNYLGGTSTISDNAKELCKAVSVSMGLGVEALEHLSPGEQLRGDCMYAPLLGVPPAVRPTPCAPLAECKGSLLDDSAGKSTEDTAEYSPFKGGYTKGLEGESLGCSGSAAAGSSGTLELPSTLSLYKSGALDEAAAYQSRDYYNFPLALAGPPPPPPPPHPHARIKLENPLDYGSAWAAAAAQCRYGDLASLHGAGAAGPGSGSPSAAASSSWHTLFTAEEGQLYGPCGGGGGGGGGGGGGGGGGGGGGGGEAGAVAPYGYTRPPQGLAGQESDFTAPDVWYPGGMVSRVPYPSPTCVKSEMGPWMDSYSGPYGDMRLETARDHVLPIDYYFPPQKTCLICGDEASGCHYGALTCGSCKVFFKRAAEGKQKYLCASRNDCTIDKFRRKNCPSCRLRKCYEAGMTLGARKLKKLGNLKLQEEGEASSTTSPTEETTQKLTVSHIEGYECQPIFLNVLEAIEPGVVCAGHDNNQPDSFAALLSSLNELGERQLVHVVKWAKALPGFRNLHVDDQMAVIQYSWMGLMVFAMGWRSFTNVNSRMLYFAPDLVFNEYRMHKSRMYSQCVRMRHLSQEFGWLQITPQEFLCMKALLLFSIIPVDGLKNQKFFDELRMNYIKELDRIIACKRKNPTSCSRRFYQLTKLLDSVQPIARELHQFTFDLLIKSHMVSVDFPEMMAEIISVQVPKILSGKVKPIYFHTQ

As to `CCOC(=O)[C@@](C)(N)Cc1ccc(O)c(O)c1`, the Potency result in test [1], in [2], in test [3], in [4], in test [6] and in test [7] was “inactive” each time. For the same compound, the Potency result in test [9], in test [10], in test [11], in [12] and in [13] was “inactive” each time. In addition, the outcome in test [5] and in test [8] was inactive.

Regarding `O=C1c2c(O)ccc(O)c2C(=O)c2c(NCCNCCO)ccc(NCCNCCO)c21`, the Potency in test [1] was 11.9 µM (active); in [7], 26.6 µM (active); in test [15], 3.35 µM (active); in test [13], 4.22 µM (active). Besides, the Potency result in test [2], in [14], in test [3], in test [9], in test [11] and in [12] was “inactive” throughout.

Turning to `CCCCCCCCCCCC(=O)N(CC)CC`, the Potency result in test [1], in [2], in test [3], in test [7], in test [16] and in test [17] was “inactive” in each case. The Potency result in [18], in test [10], in test [11], in [12] and in [13] was “inactive” each time. For the same compound, the outcome in test [5] and in [8] was inactive.

As for `O=C=NCc1cccc(CN=C=O)c1`, the activity change, negative = cytotoxicity in test [1] was -5.15% [at 19 µM]; in test [2], 2.31% [at 19 µM]; in test [3], 13% [at 19 µM]; in test [7] it was 1.12% [at 19 µM]; in [16], -11.8% [at 18.9 µM]; in test [17] it was -1.39% [at 19 µM]. In addition, the activity change, negative = cytotoxicity in test [18] was -12.3% [at 15.8 µM]; in test [13], 4.21% [at 19 µM]. The activation was 0.099% [at 19 µM] in test [4], -0.779% [at 19 µM] in [8], 3.26% [at 15.8 µM] in [10] and -0.119% [at 11.8 µM] in test [12]. In addition, the activity change, negative = inhibition in test [6] was 2.52% [at 19 µM]; in [15] it was 0.417% [at 18.9 µM]. For the same compound, the viability change, negative = cytotoxic in test [9] was -4.21% [at 15.8 µM]. Also, the activity, negative = inhibition in test [11] was 1.76% [at 10.5 µM].

In the case of `NCCCCCCNCCCCCCN`, the Potency result in test [1], in [2], in test [3], in [4], in test [7] and in [15] was “inactive” in each case. Moreover, the Potency result in test [16], in test [17], in [9], in [18], in [10] and in test [11] was “inactive” each time. Also, the Potency entry in test [12] and in test [13] was “inactive” in each case. Also, the compound was called inactive in test [8].

In the case of `CCN(CC)c1cccc(C)c1`, the Potency result in test [1], in test [2], in test [3], in test [4], in test [6] and in [15] was “inactive” throughout. Further, the Potency entry in [16], in test [17], in test [9], in test [18], in test [10] and in [11] was “inactive” in each case. Also, the Potency entry in test [12] and in [13] was “inactive” throughout.

Regarding `CC(C)c1ccccc1N`, the Potency result in test [1], in [2], in [3], in test [4], in [6] and in test [7] was “inactive” each time. The Potency entry in [15], in test [16], in test [17], in test [18], in test [10] and in [11] was “inactive” in each case. In addition, the Potency result in [12] and in test [13] was “inactive” throughout. Besides, the result in test [5] was inactive.

On to `CCc1cccc(C)c1`, for which the Potency result in [1], in test [2], in test [3], in test [6], in test [7] and in test [15] was “inactive” throughout. Besides, the Potency entry in test [16], in [17], in [9], in test [18], in test [10] and in test [11] was “inactive” each time. Also, the Potency result in [12] and in test [13] was “inactive” throughout. Also, the result in [5] and in test [8] was inactive.

The record behind these values is PubChem BioAssay (Tox21).
